# Test results reported in PMC7862700, “An all-to-all approach to the identification of sequence-specific readers for epigenetic DNA modifications on cytosine”.
# How the values were obtained:
# Test in all cases: DAPPL (digital affinity profiling via proximity ligation, sequencing); 10 mM Tris-HCl pH 7.5, 50 mM NaCl, 1 mM DTT, 4% glycerol, room temperature, 30 min; GST-TFs on glutathione beads, 16-mer random dsDNA library, 0.1% formaldehyde crosslink after washing; high values mean tight binding
# FLI1 = target: T1, FLI1 (Homo sapiens, UniProt Q01543 1-452); conditions: protein: recombinant; tags: N-terminal GST; dsDNA, one strand shown
# T1 sequence: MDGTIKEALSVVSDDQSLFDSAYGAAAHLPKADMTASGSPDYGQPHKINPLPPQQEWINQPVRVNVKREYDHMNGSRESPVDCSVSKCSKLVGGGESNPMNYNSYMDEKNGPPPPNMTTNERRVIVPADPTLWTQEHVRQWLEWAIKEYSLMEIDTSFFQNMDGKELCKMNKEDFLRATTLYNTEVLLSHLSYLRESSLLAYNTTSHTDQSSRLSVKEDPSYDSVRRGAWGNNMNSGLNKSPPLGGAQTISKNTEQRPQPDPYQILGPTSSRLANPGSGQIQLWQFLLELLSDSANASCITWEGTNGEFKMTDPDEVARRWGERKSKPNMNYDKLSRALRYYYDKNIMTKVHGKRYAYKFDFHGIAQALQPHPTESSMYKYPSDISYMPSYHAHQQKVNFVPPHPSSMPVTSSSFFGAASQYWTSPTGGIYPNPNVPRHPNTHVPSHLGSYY
# In short: (§1)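 Human transcription factors fused to GST were expressed in yeast, captured on glutathione beads, given DNA barcodes and pooled with a GST-only negative control. Pools were incubated with 200 nmole of a 16-mer random double-stranded DNA library in Tris/NaCl/DTT/glycerol buffer at room temperature for 30 min. They were then washed, crosslinked with 0.1% formaldehyde, proximity-ligated (BsaI/T4 ligase, 1 h, 37 °C), PCR-amplified and sequenced on an Illumina NextSeq500. Binding signal is each 6-mer's read frequency for a factor divided by its frequency for the GST control.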
# ELK1 = target: T2, ELK1 (Homo sapiens, UniProt P19419 1-428); conditions: protein: recombinant; tags: N-terminal GST; dsDNA, one strand shown
# T2 sequence: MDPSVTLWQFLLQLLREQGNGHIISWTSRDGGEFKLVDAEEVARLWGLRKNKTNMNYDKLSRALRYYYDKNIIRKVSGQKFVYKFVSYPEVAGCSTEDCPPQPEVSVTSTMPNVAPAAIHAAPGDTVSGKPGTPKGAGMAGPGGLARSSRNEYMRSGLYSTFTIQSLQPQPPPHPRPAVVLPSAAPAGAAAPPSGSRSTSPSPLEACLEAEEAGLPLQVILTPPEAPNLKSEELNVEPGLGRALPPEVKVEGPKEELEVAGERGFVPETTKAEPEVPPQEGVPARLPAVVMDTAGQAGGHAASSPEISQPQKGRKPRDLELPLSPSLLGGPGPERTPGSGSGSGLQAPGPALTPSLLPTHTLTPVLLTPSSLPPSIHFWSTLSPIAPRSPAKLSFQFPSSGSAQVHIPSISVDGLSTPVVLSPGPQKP
# In short: as §1
# GABPA = target: T3, GABPA (Homo sapiens, UniProt Q06546 1-454); conditions: protein: recombinant; tags: N-terminal GST; dsDNA, one strand shown
# T3 sequence: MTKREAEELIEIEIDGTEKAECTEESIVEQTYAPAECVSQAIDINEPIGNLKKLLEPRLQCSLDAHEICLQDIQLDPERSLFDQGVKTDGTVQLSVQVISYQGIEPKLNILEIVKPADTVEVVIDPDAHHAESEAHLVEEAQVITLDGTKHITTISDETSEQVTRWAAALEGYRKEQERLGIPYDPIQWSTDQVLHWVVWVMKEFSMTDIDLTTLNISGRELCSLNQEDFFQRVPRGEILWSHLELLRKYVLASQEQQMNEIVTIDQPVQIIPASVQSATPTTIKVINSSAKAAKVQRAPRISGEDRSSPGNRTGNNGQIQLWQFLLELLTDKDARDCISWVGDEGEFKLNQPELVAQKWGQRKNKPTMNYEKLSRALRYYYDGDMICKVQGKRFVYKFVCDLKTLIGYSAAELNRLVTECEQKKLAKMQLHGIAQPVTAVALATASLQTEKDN
# In short: as §1
# ERG = target: T4, ERG (Homo sapiens, UniProt P11308 1-479); conditions: protein: recombinant; tags: N-terminal GST; dsDNA, one strand shown
# T4 sequence: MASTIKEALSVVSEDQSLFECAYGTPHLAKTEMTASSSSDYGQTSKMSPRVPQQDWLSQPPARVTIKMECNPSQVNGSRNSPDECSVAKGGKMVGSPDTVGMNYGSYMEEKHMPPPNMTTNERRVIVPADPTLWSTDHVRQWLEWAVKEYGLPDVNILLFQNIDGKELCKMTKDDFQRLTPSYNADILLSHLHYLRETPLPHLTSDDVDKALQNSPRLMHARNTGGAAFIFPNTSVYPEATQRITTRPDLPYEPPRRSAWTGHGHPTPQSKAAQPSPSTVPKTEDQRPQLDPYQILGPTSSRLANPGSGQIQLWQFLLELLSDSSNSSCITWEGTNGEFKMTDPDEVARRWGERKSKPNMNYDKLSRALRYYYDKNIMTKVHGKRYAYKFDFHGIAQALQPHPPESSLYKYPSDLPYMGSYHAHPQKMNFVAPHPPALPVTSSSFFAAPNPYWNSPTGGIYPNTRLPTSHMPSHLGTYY
# In short: as §1
# ELF1 = ELF1 (Homo sapiens, UniProt P32519 1-619); conditions: protein: recombinant; tags: N-terminal GST; dsDNA, one strand shown
# In short: as §1
# EHF = target: T5, EHF (Homo sapiens, UniProt Q9NZC4 1-300); conditions: protein: recombinant; tags: N-terminal GST; dsDNA, one strand shown
# T5 sequence: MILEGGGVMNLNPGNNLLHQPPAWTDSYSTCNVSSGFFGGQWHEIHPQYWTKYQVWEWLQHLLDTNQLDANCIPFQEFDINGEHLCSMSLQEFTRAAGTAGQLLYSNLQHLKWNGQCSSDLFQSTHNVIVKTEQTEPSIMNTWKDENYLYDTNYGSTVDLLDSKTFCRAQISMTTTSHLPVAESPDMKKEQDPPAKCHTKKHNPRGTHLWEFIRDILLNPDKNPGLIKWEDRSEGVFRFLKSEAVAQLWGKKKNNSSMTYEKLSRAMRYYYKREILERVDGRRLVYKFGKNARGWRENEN
# In short: as §1
# SPI1 = SPI1 (Homo sapiens, UniProt P17947 1-270); conditions: protein: recombinant; tags: N-terminal GST; dsDNA, one strand shown
# In short: as §1
# SPIB = SPIB (Homo sapiens, UniProt Q01892 1-262); conditions: protein: recombinant; tags: N-terminal GST; dsDNA, one strand shown
# In short: as §1
# ELK3 = target: T6, ELK3 (Homo sapiens, UniProt P41970 1-407); conditions: protein: recombinant; tags: N-terminal GST; dsDNA, one strand shown
# T6 sequence: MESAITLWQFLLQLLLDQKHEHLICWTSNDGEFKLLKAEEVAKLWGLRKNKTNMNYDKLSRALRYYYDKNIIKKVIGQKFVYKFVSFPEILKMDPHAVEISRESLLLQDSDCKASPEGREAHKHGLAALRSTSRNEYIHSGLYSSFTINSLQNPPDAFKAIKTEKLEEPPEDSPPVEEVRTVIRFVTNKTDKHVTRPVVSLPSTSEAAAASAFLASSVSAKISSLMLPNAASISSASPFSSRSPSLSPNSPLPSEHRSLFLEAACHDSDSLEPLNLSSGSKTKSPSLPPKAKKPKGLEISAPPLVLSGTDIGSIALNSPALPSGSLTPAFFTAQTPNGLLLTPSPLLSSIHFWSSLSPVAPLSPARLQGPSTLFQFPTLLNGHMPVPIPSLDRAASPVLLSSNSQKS
# In short: as §1
# FEV = target: T7, FEV (Homo sapiens, UniProt Q99581 1-238); conditions: protein: recombinant; tags: N-terminal GST; dsDNA, one strand shown
# T7 sequence: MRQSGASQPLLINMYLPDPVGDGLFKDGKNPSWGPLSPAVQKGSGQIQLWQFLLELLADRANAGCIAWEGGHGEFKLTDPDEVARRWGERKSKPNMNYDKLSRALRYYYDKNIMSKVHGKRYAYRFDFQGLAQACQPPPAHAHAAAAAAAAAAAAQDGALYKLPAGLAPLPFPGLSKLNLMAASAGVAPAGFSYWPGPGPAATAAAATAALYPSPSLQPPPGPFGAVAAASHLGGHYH
# In short: as §1
# ETV5 = ETV5 (Homo sapiens, UniProt P41161 1-510); conditions: protein: recombinant; tags: N-terminal GST; dsDNA, one strand shown
# In short: as §1
# HSF1 = HSF1 (Homo sapiens, UniProt Q00613 1-529); conditions: protein: recombinant; tags: N-terminal GST; chain copies: 3; dsDNA, one strand shown
# In short: as §1
# SPIC = target: T8, SPIC (Homo sapiens, UniProt Q8N5J4 1-248); conditions: protein: recombinant; tags: N-terminal GST; dsDNA, one strand shown
# T8 sequence: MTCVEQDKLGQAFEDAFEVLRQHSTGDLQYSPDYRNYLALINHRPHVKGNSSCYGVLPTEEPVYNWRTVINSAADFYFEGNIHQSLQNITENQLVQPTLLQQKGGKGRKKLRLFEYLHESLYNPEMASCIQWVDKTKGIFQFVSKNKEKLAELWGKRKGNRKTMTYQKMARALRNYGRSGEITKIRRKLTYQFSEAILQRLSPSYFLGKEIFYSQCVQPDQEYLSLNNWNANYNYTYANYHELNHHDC
# In short: as §1
# ELF4 = ELF4 (Homo sapiens, UniProt Q99607 1-663); conditions: protein: recombinant; tags: N-terminal GST; dsDNA, one strand shown
# In short: as §1
# ELK4 = target: T9, ELK4 (Homo sapiens, UniProt P28324-2 1-405); conditions: protein: recombinant; tags: N-terminal GST; dsDNA, one strand shown
# T9 sequence: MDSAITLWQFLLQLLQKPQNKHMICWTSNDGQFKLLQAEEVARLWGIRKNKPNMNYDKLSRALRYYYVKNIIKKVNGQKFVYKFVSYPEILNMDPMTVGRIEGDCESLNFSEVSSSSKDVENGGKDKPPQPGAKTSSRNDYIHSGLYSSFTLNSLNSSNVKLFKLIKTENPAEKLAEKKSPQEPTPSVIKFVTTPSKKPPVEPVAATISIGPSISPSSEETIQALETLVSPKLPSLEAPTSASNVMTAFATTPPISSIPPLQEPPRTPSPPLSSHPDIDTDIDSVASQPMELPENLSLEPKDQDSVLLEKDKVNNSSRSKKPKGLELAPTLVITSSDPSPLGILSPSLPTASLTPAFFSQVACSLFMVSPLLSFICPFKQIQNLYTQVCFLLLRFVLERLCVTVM
# In short: as §1
# ETV2 = target: T10, ETV2 (Homo sapiens, UniProt O00321 1-342); conditions: protein: recombinant; tags: N-terminal GST; dsDNA, one strand shown
# T10 sequence: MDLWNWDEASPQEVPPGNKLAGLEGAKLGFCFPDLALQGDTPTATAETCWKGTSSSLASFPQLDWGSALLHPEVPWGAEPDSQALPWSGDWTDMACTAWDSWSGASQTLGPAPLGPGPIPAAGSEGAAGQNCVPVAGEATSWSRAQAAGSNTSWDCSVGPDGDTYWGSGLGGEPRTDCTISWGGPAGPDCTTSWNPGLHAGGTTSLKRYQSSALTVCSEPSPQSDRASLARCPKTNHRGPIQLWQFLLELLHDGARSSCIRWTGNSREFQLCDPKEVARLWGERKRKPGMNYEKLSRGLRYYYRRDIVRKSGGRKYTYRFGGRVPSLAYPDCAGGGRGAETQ
# In short: as §1
# ELF3 = target: T11, ELF3 (Homo sapiens, UniProt P78545 1-371); conditions: protein: recombinant; tags: N-terminal GST; dsDNA, one strand shown
# T11 sequence: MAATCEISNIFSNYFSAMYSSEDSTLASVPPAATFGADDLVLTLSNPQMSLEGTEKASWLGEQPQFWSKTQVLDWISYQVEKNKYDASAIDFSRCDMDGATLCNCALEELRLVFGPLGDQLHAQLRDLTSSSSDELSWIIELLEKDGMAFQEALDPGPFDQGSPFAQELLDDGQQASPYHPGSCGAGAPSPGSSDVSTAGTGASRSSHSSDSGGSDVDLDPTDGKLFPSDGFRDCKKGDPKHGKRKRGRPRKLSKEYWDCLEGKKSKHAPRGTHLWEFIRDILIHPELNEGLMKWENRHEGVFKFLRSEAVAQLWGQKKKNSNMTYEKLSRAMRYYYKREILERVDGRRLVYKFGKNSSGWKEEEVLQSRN
# In short: as §1
# CRX = CRX (Homo sapiens, UniProt O43186 1-299); conditions: protein: recombinant; tags: N-terminal GST; dsDNA, one strand shown
# In short: as §1
# ETV1 = ETV1 (Homo sapiens, UniProt P50549 1-477); conditions: protein: recombinant; tags: N-terminal GST; dsDNA, one strand shown
# In short: as §1
# Sequence of ELF4 (Q99607 whole entry): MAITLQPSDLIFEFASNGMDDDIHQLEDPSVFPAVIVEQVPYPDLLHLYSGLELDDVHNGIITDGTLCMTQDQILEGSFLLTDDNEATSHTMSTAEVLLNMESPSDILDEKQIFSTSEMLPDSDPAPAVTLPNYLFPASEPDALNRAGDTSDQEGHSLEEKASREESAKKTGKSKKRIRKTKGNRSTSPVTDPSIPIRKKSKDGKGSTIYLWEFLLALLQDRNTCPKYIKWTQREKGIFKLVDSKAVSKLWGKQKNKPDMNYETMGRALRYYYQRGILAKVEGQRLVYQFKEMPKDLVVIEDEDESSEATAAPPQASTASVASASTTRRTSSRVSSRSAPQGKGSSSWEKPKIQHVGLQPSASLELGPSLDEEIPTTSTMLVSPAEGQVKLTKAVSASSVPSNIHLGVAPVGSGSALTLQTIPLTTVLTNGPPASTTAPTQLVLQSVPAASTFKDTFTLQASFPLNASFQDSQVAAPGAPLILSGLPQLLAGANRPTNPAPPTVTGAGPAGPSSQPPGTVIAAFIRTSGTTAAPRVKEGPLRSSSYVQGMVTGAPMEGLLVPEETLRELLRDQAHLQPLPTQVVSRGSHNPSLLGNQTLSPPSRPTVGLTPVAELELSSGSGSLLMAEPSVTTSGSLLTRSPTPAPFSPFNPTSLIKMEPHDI
# Sequence of ETV5 (P41161 whole entry): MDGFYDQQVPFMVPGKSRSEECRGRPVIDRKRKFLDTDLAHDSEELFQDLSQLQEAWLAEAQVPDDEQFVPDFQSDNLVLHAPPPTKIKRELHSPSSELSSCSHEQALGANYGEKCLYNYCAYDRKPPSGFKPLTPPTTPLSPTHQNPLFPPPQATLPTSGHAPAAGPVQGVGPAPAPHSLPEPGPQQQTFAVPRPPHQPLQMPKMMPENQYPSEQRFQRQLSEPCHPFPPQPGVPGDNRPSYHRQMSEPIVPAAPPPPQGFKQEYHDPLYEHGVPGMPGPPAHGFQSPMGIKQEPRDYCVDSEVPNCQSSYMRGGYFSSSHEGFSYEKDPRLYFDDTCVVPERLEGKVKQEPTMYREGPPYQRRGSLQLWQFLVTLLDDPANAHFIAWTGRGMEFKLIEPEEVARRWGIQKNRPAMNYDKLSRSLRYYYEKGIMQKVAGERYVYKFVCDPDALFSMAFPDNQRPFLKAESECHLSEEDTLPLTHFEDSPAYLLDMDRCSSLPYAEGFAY
# Sequence of SPIB (Q01892 whole entry): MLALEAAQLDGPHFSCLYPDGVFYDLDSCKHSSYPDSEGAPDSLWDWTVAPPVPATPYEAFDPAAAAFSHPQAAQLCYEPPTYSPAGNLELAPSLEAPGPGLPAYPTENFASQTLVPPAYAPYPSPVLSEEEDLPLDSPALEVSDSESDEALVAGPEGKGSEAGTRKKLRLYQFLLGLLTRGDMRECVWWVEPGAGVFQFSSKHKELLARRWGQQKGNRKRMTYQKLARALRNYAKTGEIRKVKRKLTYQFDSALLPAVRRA
# Sequence of ELF1 (P32519 whole entry): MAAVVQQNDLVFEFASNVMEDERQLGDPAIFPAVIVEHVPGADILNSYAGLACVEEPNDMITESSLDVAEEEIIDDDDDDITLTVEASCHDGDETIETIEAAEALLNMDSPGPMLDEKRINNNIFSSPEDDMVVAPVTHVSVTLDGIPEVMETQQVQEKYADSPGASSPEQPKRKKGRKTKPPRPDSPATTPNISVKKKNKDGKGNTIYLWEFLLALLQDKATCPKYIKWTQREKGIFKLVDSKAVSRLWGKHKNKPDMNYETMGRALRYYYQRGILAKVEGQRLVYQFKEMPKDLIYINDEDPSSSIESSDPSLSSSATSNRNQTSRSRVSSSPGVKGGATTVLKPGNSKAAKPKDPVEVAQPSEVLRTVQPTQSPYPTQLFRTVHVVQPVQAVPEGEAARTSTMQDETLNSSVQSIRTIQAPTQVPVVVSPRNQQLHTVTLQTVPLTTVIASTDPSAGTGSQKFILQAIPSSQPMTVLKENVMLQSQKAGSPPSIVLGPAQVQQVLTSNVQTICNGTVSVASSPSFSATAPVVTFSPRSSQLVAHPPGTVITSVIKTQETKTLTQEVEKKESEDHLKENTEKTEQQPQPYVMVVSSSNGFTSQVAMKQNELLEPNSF
# Sequence of CRX (O43186 whole entry): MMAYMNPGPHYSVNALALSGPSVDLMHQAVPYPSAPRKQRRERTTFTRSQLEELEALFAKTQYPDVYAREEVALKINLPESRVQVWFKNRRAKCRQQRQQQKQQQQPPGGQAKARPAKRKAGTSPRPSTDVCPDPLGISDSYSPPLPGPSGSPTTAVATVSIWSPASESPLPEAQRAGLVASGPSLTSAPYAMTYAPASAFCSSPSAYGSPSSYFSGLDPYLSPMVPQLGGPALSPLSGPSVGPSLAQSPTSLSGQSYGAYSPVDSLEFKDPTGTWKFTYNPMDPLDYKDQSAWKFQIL
# Sequence of ETV1 (P50549 whole entry): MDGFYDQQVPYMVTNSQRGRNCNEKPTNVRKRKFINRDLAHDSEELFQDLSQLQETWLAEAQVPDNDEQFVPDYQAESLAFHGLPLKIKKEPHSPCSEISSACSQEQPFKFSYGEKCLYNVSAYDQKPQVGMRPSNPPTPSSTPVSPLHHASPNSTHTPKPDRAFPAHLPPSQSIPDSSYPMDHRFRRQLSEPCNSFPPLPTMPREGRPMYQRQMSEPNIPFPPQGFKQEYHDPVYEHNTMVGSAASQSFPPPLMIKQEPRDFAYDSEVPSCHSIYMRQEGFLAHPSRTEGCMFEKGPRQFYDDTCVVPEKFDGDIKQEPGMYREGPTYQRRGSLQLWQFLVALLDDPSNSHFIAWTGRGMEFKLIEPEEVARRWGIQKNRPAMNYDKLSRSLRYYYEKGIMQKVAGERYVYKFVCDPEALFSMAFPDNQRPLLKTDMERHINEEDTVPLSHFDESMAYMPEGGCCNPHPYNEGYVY
# Sequence of HSF1 (Q00613 whole entry): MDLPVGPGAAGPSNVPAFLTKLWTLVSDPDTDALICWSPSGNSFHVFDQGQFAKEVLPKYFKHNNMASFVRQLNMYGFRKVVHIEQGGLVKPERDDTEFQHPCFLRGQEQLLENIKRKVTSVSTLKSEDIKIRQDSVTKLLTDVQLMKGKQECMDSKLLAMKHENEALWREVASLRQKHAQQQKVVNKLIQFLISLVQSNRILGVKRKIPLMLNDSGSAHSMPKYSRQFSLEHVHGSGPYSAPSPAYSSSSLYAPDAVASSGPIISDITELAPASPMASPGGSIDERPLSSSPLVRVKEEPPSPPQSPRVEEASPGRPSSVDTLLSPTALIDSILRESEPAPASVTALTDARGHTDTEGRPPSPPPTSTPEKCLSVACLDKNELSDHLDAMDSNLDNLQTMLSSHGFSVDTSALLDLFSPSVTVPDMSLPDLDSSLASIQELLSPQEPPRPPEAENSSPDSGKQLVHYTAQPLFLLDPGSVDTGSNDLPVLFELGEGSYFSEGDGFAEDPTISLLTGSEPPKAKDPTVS
sequence,measurement,setting,value
CTAATC,binding signal,FLI1,"1.32 fold enrichment (6-mer frequency, TF over GST control)"
same,binding signal,ELK1,"1.39 fold enrichment (6-mer frequency, TF over GST control)"
same,binding signal,GABPA,"1.34 fold enrichment (6-mer frequency, TF over GST control)"
same,binding signal,ERG,"1.32 fold enrichment (6-mer frequency, TF over GST control)"
same,binding signal,ELF1,"1.32 fold enrichment (6-mer frequency, TF over GST control)"
same,binding signal,EHF,"1.35 fold enrichment (6-mer frequency, TF over GST control)"
same,binding signal,SPI1,"1.26 fold enrichment (6-mer frequency, TF over GST control)"
same,binding signal,SPIB,"1.45 fold enrichment (6-mer frequency, TF over GST control)"
same,binding signal,ELK3,"1.44 fold enrichment (6-mer frequency, TF over GST control)"
same,binding signal,FEV,"1.33 fold enrichment (6-mer frequency, TF over GST control)"
same,binding signal,ETV5,"1.32 fold enrichment (6-mer frequency, TF over GST control)"
same,binding signal,HSF1,"3.22 fold enrichment (6-mer frequency, TF over GST control)"
same,binding signal,SPIC,"1.41 fold enrichment (6-mer frequency, TF over GST control)"
same,binding signal,ELF4,"1.42 fold enrichment (6-mer frequency, TF over GST control)"
same,binding signal,ELK4,"1.35 fold enrichment (6-mer frequency, TF over GST control)"
same,binding signal,ETV2,"1.41 fold enrichment (6-mer frequency, TF over GST control)"
same,binding signal,ELF3,"1.56 fold enrichment (6-mer frequency, TF over GST control)"
same,binding signal,CRX,"5.33 fold enrichment (6-mer frequency, TF over GST control)"
same,binding signal,ETV1,"1.49 fold enrichment (6-mer frequency, TF over GST control)"
